From PubChem BioAssay AID651965 (National Center for Advancing Translational Sciences (NCATS), 2013) come the findings set out here.

Screen size: about 340,000 compounds; about 6,400 (1.9%) were called active. About 4% were inconclusive and are not listed. For the sample, actives were picked, then their nearest neighbours and some compounds at random. A number with no mark means an inactive call. The call rests on the fitted dose curve; in most records, active means well fitted falling curve with a large enough effect; inconclusive means small, poorly fitted or top-dose-only effect; inactive means no such curve, though single readings can be large or run the other way.
Potency means the concentration at half of the fitted maximal effect.

Sequence of ATP-dependent Clp protease proteolytic subunit (Bacillus subtilis (strain 168)) (P80244 whole entry, looked up): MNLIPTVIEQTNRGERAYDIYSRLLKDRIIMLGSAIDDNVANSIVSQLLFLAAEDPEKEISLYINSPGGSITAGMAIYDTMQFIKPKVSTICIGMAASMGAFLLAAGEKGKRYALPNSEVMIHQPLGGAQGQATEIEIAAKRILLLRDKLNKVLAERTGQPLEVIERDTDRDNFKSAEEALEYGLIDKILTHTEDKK

The target of this assay is ATP-dependent Clp protease proteolytic subunit (Bacillus subtilis (strain 168)) (UniProt P80244). The experiment in a line: qHTS Assay for Activators of ClpP. Further: the source files actives as falling curves though it sought activators and does not explain the sign; nearly all actives have a fitted effect of over 65% in size. To be noted: purified B. subtilis ClpP, FRET peptide cleavage, 20 min; series mostly up to 57.5 µM; activity change, negative = active: at the top concentration. Put shortly:
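FRET quenching reversal measured ClpP activation: 10 microg/mL B. subtilis ClpP at pH 8 with the FRET-FV decapeptide, read at 430 nm after 320 nm excitation. The 20-min minus 0-min signal was scaled between DMSO/no-enzyme wells and ADEP (5.8 microM final).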
On the technique in general: qHTS replaces the single test concentration by a dilution series.
With `NC(c1csc(NC(=O)Nc2cccc(C(F)(F)F)c2)n1)C1CCCCC1` (stereo unspecified), the “activity change, negative = active” value is 1.19%.
Consider `O=C(O)c1cnn2c(C(F)(F)F)cc(-c3ccccc3)nc12`, for which the Potency is 0.631 µM (active).
In the case of `COc1ccc(CN(Cc2ccccc2)C(=O)c2ccc(O)cc2)cc1COc1ccc(NC(C)=O)cc1`, the “activity change, negative = active” value is -5.22%.
The same measure, in the same setting: in the case of `CCCCn1nnnc1C1(C)CCC(=O)N1Cc1ccc(OC)c(OC)c1` (stereo unspecified) it was 0.575%; in that of `CCOC(=O)[C@]12CCCC=C1N(CCC1=CCCCC1)C(=O)[C@H](CC(=O)NCCCOC)C2`, 1.11%; in that of `COc1ccc(-c2cn3c(n2)sc2cc(C(=O)Nc4ccc(F)cc4)ccc23)cc1`, -23.9%.
In the case of `CCC(C)CN1C(=O)CSCC1(C)C(=O)NCc1ccccc1` (stereo unspecified), the “activity change, negative = active” value is -4.83%.
Consider `CCOC(=O)c1[nH]c2ccc(C)cc2c1N=C(C)N(C)C`, for which the “activity change, negative = active” value was -18.6%.
Turning to `O=C(O)Cc1ccc(NC(=O)Nc2cccc3ccccc23)cc1`, the “activity change, negative = active” value was -8.87%.
Still for that read-out and setting: in the case of `Nc1nc2ncccn2c1-c1ccccc1` it was -16.1%; in that of `COC(=O)c1sccc1NC(=O)CCC1CCCC1`, -1.1%.
As to `Cc1ccc(C(=O)NCCSc2c(C)[nH]c3ccccc23)cc1C`, the “activity change, negative = active” value is -0.725%.
On to `Cc1ccc(C(=O)N/C(=C/C=C/c2ccccc2)C(=O)NCc2ccco2)cc1`, for which the “activity change, negative = active” value was -5.07%.
For `CCOC(=O)[C@]12CCCC=C1N(Cc1ccc(Cl)cc1Cl)C(=O)[C@H](CC(=O)N1CCCCC1)C2`, the Potency result is “inactive”.
As for `ClC/C=C/C[n+]1ccccc1Cl`, the “activity change, negative = active” value was -7.68%.
For `COc1ccc(C2Nc3ccc(NC(=O)COC(C)=O)cc3C(=O)N2Cc2ccccc2)cc1COc1ccc(NC(C)=O)cc1` (stereo unspecified), the “activity change, negative = active” value was 61.6%.
`Cc1cccc(C)c1-n1nnnc1C(CCc1ccccc1)N1CCN(C/C=C/c2ccccc2)CC1` (stereo unspecified): the “activity change, negative = active” value was 2.81%.
For `O=C(N/N=C\c1ccc(Br)cc1)c1ccc(Cn2cccn2)o1`, the Potency was 25.1 µM (active).
For the molecule `Nc1ncnc2c1ncn2[C@@H]1O[C@H](C(=O)N2CCSC2)[C@@H](O)[C@H]1O`, the “activity change, negative = active” value was 0.957%.
On to `CCOc1ccc(NC(=O)N(CC(C)C)CC(C)C)cc1`, for which the “activity change, negative = active” value is 0.546%.
On to `Cc1cccc(-c2cnc(C(O)c3cc(C)cc(C)c3)[nH]2)c1` (stereo unspecified), for which the “activity change, negative = active” value was -1.64%.
For `O=C(NCc1cccnc1)Nc1ccccc1F`, the “activity change, negative = active” value was -1.06%.
`CC(C)CCN(C(=O)Nc1ccc(Cl)c(Cl)c1)C(C)c1cccs1` (stereo unspecified): the “activity change, negative = active” value is -0.0691%.
Regarding `Cc1cc(Cl)ccc1C(=O)C1CCCN(C(=O)c2ccc3c(c2)OCO3)C1` (stereo unspecified), the “activity change, negative = active” value was -3.31%.
As to `O=C(O)Cc1ccc(NCc2ccccc2Cl)cc1`, the Potency is 8.91 µM (active).
Take `Nc1nc2c(ncn2[C@@H]2O[C@H](CNCc3ccc(OCCCN4CCOCC4)cc3)[C@@H](O)[C@H]2O)c(=O)[nH]1`: the “activity change, negative = active” value was 0.256%.
Consider `COC(=O)c1c(C)c(C)nc(N)c1C#N`, for which the Potency is 8.91 µM (active).
For the molecule `COCCn1nnnc1C(c1ccccc1Cl)N1CCN(c2ccccc2OC)CC1` (stereo unspecified), the “activity change, negative = active” value is 16.9%.
As for `COc1cccc2c(=O)n(CC(=O)N3CCCCCC3)ccc12`, the “activity change, negative = active” value is 4.01%.
As for `Cc1ccc(NC(=O)Cn2sc3ccccc3c2=O)cc1`, the “activity change, negative = active” value was -1.89%.
Consider `CC(CN1CCOCC1)OC(=O)c1ccc(C(C)(C)C)cc1` (stereo unspecified), for which the “activity change, negative = active” value was -2.55%.
Still for that read-out and setting: in the case of `Cc1ccc(C2=C/C(=C\c3cccnc3)C(=O)O2)cc1` it was -1.52%; in that of `COc1ccc(OC)c(C(=O)c2ccc(Cl)cc2)c1`, -4.97%.
Take `O=C(NCc1ccc(F)cc1)c1ccc2nc(N3CCCCC3)sc2c1`: the Potency was 35.5 µM (active).
Take `O=C(NCc1ccc(F)cc1)c1cc(C2CCCCN2C(=O)c2ccccn2)on1` (stereo unspecified): the “activity change, negative = active” value is -2.01%.
Same read-out and setting: the result for `OC(CBr)C[n+]1cccc2cc(Br)ccc21` (stereo unspecified) reads -16.9%.
For `COc1ccc(NC(=O)c2sc(=O)n(Cc3ccc(S(=O)(=O)N(C)C)cc3)c2C)cc1`, the “activity change, negative = active” value is 0.336%.
Same read-out and setting: the result for `CCCNC(=O)C1(C)CCCN(C(=O)c2oc3ccccc3c2C)C1` (stereo unspecified) reads -8.56%; that for `Cc1cccc(C)c1Cn1c(C)c(C(=O)NCc2cccc(Cl)c2)sc1=O`, -3.46%; that for `O=C(CSc1nnc(-c2ccoc2)o1)N1CCOCC1`, -2.09%.
Regarding `S=C(NCCc1ccccc1)NCc1ccccc1Cl`, the “activity change, negative = active” value is -1.72%.
Consider `COCCNc1nc(-n2nc(C)cc2C)nc2sc3c(c12)CCCC3`, for which the Potency was 28.2 µM (active).
In the case of `CC(C)c1cc(C(=O)N(C)C2CCCN(Cc3ccccc3F)C2)n(C)n1` (stereo unspecified), the “activity change, negative = active” value is -0.736%.
In the case of `CC1(c2cccc(Br)c2)NC(=O)N(CC(=O)NCCC2=CCCCC2)C1=O` (stereo unspecified), the “activity change, negative = active” value was 2.55%.
Take `O=C(COc1ccccc1Cl)Nc1ccc2nc(SCC(=O)N3CCCC3)sc2c1`: the “activity change, negative = active” value was -14.3%.
Regarding `Cc1ccccc1NC(=S)N(CCCN1CCOCC1)Cc1cccs1`, the Potency was 28.2 µM (active).
Consider `CN(N)c1nc(N2CCCC2)nc(N2CCCC2)n1`, for which the Potency is 31.6 µM (active).
Turning to `COc1ccc(CCNC(=O)c2nn(C)c3c2CSc2ccccc2-3)cc1OC`, the “activity change, negative = active” value is -0.894%.
Turning to `c1ccc2[nH]c(-c3nc4ccccc4[nH]3)nc2c1`, the Potency was 7.08 µM (active).
`O=C(c1ccccc1)N1CCN(c2cc(-c3ccccc3)nc3cc(-c4cccc(Cl)c4)nn23)CC1`: the “activity change, negative = active” value was -45.3%.
For `CC1=C(C(=O)Nc2cccc(C(=O)NCC(C)c3ccccc3)c2)SCCO1` (stereo unspecified), the “activity change, negative = active” value was 0.0606%.
